Data as given in PubChem BioAssay (NCATS).
Inconclusive results are not listed. Values without a mark were called inactive. Activity calls are given as the source filed them. Calls come from the whole dose curve; as a rule, active = well fitted cell-killing curve with a large enough effect; inconclusive = small, poorly fitted or top-dose-only effect, or effect the other way; inactive = no such curve, though single readings can be large or run the other way.
Potency is the fitted concentration of half-maximal effect.

Experiment: Quantitative High-Throughput drug screen in 47 multiple myeloma cell lines against the NCATS MIPE library collection: XG1_PLB cell viability assay (AID 1919866); note: nearly all actives have a fitted effect of over 35% in size
Details: CellTiter-Glo ATP, 48 h; series mostly up to 45.8 µM; viability: at the top concentration
How it was run: (§1)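 MIPE 4.0 approved/investigational drugs; 500 cells/well; 48 h 37 °C humidified 5% CO2; CTG luminescence readout; DMSO = 100%, media = 0% viability.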
For `CN1CCN(c2ccc([N+](=O)[O-])c3no[n+]([O-])c23)CC1`, the Potency was 20900 nM (active).
In the case of `CCNC(=O)C[C@@H]1N=C(c2ccc(Cl)cc2)c2cc(OC)ccc2-n2c(C)nnc21`, the Potency is reported as 833 nM (active).
With `CC=C(C)C(=O)O[C@H]1C(C)=C2[C@@H]3OC(=O)[C@@](C)(O)[C@@]3(O)[C@@H](OC(=O)CCC)C[C@](C)(OC(C)=O)[C@@H]2[C@@H]1OC(=O)CCCCCCC` the Potency was 46.9 nM (active).

Experiment: Quantitative High-Throughput drug screen in 47 multiple myeloma cell lines against the NCATS MIPE library collection: VP6_DJ cell viability assay (AID 1919867); note: nearly all actives have a fitted effect of over 40% in size;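 for viability (% of DMSO): 100% = DMSO-only wells and 0% = wells with media alone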
Details: ATP luminescence, 48 h; series mostly up to 45.8 µM; viability (% of DMSO): at the top concentration
How it was run: as §1
In the case of `CC(=Cc1csc(C)n1)[C@@H]1C[C@H]2O[C@@H]2CCC[C@H](C)[C@@H](O)[C@@H](C)C(=O)C(C)(C)[C@@H](O)CC(=O)O1`, the “viability (% of DMSO)” value is reported as 60.1%.
With `CO[C@H]1CCC(O[C@H]2C[C@H]([C@]3(C)CC[C@]4(C[C@H](O)[C@@H](C)[C@@H]([C@@H](C)C=C(C)C(=O)[C@H](C)C[C@H](C)C(=O)O)O4)O3)O[C@]3(O[C@@H]([C@H]4O[C@@](O)(CO)[C@H](C)C[C@H]4C)C[C@H]3C)[C@H]2C)O[C@H]1C` (some centres undefined) the Potency was 1050 nM (active).
In the case of `O=c1[nH]c2ccc(Cl)cc2c(N[C@@H]2CN3CCC2CC3)c1-c1nc2ccccc2[nH]1`, the Potency is reported as 132 nM (active).
For `COc1ccc(N(C(=O)Oc2c(C)cccc2C)c2ccnc(Nc3ccc(N4CCN(C)CC4)cc3)n2)c(OC)c1`, the Potency was 2960 nM (active).
In the case of `C[C@@H]1[C@H](O)[C@@H](C)C=CC=CCCC=CC=CC=CC=C[C@H](O[C@H]2O[C@@H](C)[C@H](O)[C@@H](N)[C@@H]2O)CC2O[C@](O)(C[C@@H](O)[C@H](O)CC[C@@H](O)C[C@@H](O)C[C@@H](O)CC(=O)O[C@H]1C)C[C@H](O)[C@H]2C(=O)O`, the “viability (% of DMSO)” value is reported as 148%.
For `C[C@H]1CCCC=CC2C[C@H](O)C[C@@H]2[C@H](O)C=CC(=O)O1` (some centres undefined), the “viability (% of DMSO)” value was 6.51%.
In the case of `CC1=C(O)C(=O)C=C2C1=CC=C1[C@@]2(C)CC[C@@]2(C)[C@@H]3C[C@](C)(C(=O)O)CC[C@]3(C)CC[C@]12C`, the Potency is reported as 935 nM (active).
In the case of `CCN1CCN(C(=O)Cc2ccc(Nc3ncc(F)c(Nc4ccc(C(=O)Nc5ccccc5Cl)cc4)n3)cc2)CC1`, the Potency is reported as 2640 nM (active).
For `O=S(=O)(F)Cc1ccccc1`, the “viability (% of DMSO)” value was 125%.
In the case of `CC(C)[C@]12O[C@@H]1[C@@H]1O[C@]13[C@]1(O[C@H]1C[C@@H]1C4=C(CC[C@@]13C)C(=O)OC4)[C@H]2O`, the “viability (% of DMSO)” value is reported as 4.09%.
For `O=c1[nH]c2ccccc2n1C1CCN(Cc2ccc(-c3[nH]c4cc5ncnc5cc4nc3-c3ccccc3)cc2)CC1`, the Potency was 9350 nM (active).
In the case of `O=C(Nc1ccncc1)C(=O)c1cn(Cc2ccc(Cl)cc2)c2ccccc12`, the Potency is reported as 23.5 nM (active).
With `COCC1(CO)C(=O)C2CCN1CC2` (centres undefined) the Potency was 4180 nM (active).
With `C=C[C@@H]1CN2CCC1C[C@H]2[C@H](O)c1ccnc2ccccc12` (some centres undefined) the Potency was 26400 nM (active).
In the case of `C=CCON=C(C[C@H]1O[C@@H]2O[C@]3(C)CC[C@@H]4[C@H](C)CC[C@@H]([C@H]1C)[C@@]24OO3)[C@H]1O[C@@H]2O[C@]3(C)CC[C@H]4[C@H](C)CC[C@@H]([C@@H]1C)[C@@]24OO3`, the Potency is reported as 166 nM (active).
With `COc1ccc2c(c[n+](C)c3c4cc5c(cc4ccc23)OCO5)c1OC` the Potency was 2960 nM (active).
In the case of `COc1cccc2c1[C@]13CCN(CC4CC4)[C@H](C2)[C@]1(OC)CCC(=O)C3`, the Potency is reported as 20900 nM (active).
In the case of `Cc1[nH]nc2ccc(-c3cncc(OC[C@@H](N)Cc4c[nH]c5ccccc45)c3)cc12`, the Potency is reported as 296 nM (active).
In the case of `CC(C)(O)C=CC(=O)[C@](C)(O)[C@H]1[C@H](O)C[C@]2(C)[C@@H]3CC=C4[C@@H](C=C(O)C(=O)C4(C)C)[C@]3(C)C(=O)C[C@@]12C`, the Potency is reported as 105 nM (active).
With `CC[C@@H]1[C@@H](C)O[C@@](O)([C@@H](C)[C@H](O)[C@H](C)[C@H]2OC(=O)C=CC=C[C@@H](C)[C@@H]([C@@H](C)[C@@H](O)[C@H](C)[C@@]3(O)C[C@H](O[C@H]4C[C@H](O)[C@H](O)[C@H](C)O4)[C@H](CC)[C@@H](C)O3)OC(=O)C=CC=C[C@@H]2C)C[C@H]1O[C@H]1C[C@H](O)[C@H](O)[C@H](C)O1` the Potency was 469 nM (active).
In the case of `CC[C@@]1(O)C(=O)OCc2c1cc1n(c2=O)Cc2cc3ccccc3nc2-1`, the Potency is reported as 166 nM (active).
For `CCOC(=O)Nc1ccc(NCc2ccc(F)cc2)cc1N`, the Potency was 20900 nM (active).
In the case of `CN1CCN(c2ccc([N+](=O)[O-])c3no[n+]([O-])c23)CC1`, the Potency is reported as 14800 nM (active).
For `CCNC(=O)C[C@@H]1N=C(c2ccc(Cl)cc2)c2cc(OC)ccc2-n2c(C)nnc21`, the Potency was 296 nM (active).
In the case of `C[C@@H]1O[C@@H](O[C@@H]2C=C3CC[C@@H]4[C@@H](CC[C@]5(C)[C@H](c6ccc(=O)oc6)CC[C@@]45O)[C@@]3(C)CC2)[C@H](O)[C@H](O)[C@H]1O`, the Potency is reported as 11.8 nM (active).
For `CC=C(C)C(=O)O[C@H]1C(C)=C2[C@@H]3OC(=O)[C@@](C)(O)[C@@]3(O)[C@@H](OC(=O)CCC)C[C@](C)(OC(C)=O)[C@@H]2[C@@H]1OC(=O)CCCCCCC`, the Potency was 52.6 nM (active).
